Experimental data: PubChem BioAssay (NCI)
Compounds without any hit were thinned out: in the full panel of roughly 79,000, 15% have a hit. The source made the active and inactive calls. Cut-off read from the data, not from the text of the source: active = growth inhibition above about 70%; inactive = the rest.

Tests used:
[1] = NCI Yeast Anticancer Drug Screen. Data for the rad52 strain (AID 147);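 note: 0% = growth of vehicle-treated control cultures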; details: S. cerevisiae rad52 mutant growth inhibition, active compounds read high
In short: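 Measured: yeast growth inhibition. System: strain with a defined DNA damage repair alteration. Reference: vehicle-treated control cultures.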

[2] = NCI Yeast Anticancer Drug Screen. Data for the wt1 strain (AID 149);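 note: 0% = growth of vehicle-treated wt1 cultures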; details: S. cerevisiae wt1 strain (SPY 50644) growth inhibition, active compounds read high
In short: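 Growth inhibition read against vehicle controls after compound exposure of the wt1 yeast strain.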

[3] = NCI Yeast Anticancer Drug Screen. Data for the rad50EPP+ strain (AID 151);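 note: 0% = growth of vehicle-treated control cultures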; details: S. cerevisiae rad50 mutant strain, active compounds read high
In short: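 One strain with a rad50 alteration (rad50EPP+) was compound-treated, its growth then compared to that of vehicle controls.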

[4] = NCI Yeast Anticancer Drug Screen. Data for the mgt1 strain (AID 153); details: S. cerevisiae mgt1 mutant growth inhibition, active compounds read high
In short: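 After exposure of the mgt1 yeast mutant to compound, growth was measured and reported as inhibition compared with vehicle controls.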

[5] = NCI Yeast Anticancer Drug Screen. Data for the rad50 strain (AID 155);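 note: 0% = growth of vehicle-only cultures of the same strain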; details: S. cerevisiae rad50 strain growth inhibition, active compounds read high
In short: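 Readout: growth inhibition relative to vehicle-treated cultures. Compound exposure was carried out in a genetically defined yeast strain deficient in DNA damage repair.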

[6] = NCI Yeast Anticancer Drug Screen. Data for the mec2-1 strain (AID 157); details: S. cerevisiae mec2-1 strain, active compounds read high
In short: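 Test agents were screened against the mec2-1 yeast strain, with defined DNA repair or cell cycle alteration. Growth was scored as inhibition against vehicle-only controls.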

[7] = NCI Yeast Anticancer Drug Screen. Data for the rad14 strain (AID 159);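 note: 0% = growth of vehicle-treated control cultures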; details: S. cerevisiae rad14 strain growth inhibition, active compounds read high
In short: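 Growth inhibition vs vehicle controls; genetically altered yeast strain (DNA damage repair defect) treated with test compounds.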

[8] = NCI Yeast Anticancer Drug Screen. Data for the sgs1 mgt1 strain (AID 161);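 note: 0% = growth of cultures given vehicle only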; details: S. cerevisiae sgs1 mgt1 strain, active compounds read high
In short: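 Genetically altered yeast, compound exposure, growth inhibition relative to vehicle.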

[9] = NCI Yeast Anticancer Drug Screen. Data for the CLN2oe strain (AID 163);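 note: 0% = growth of vehicle-only control cultures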; details: S. cerevisiae CLN2oe strain, active compounds read high
In short: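 Here, growth inhibition in a cell-cycle-altered yeast strain after compound exposure was quantified against vehicle control growth.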

[10] = NCI Yeast Anticancer Drug Screen. Data for the cln2 rad14 strain (AID 165);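 note: 0% = growth equal to vehicle treated cultures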; details: S. cerevisiae cln2 rad14 strain, active compounds read high
In short: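 Growth of compound-exposed yeast (cln2 rad14 genotype) measured and expressed as inhibition relative to vehicle.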

[11] = NCI Yeast Anticancer Drug Screen. Data for the bub3 strain (AID 167); details: S. cerevisiae bub3 mutant strain, active compounds read high
In short: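 Readout: yeast growth inhibition, expressed relative to vehicle-only wells. The test organism is a mutant strain from a panel with lesions in DNA repair or checkpoint genes.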

[12] = NCI Yeast Anticancer Drug Screen. Data for the wt2 strain (AID 169);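 note: 0% = growth of vehicle-treated yeast cultures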; details: S. cerevisiae wt2 strain growth inhibition, active compounds read high
In short: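 Genetically defined yeast strains from a DNA-repair/cell-cycle panel were used. Compound-exposed yeast growth was measured, and the inhibition was calculated relative to vehicle treatment.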

[13] = NCI Yeast Anticancer Drug Screen. Data for the mlh1 strain (AID 171);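 note: 0% = growth of vehicle-treated control cultures of the same strain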; details: S. cerevisiae mlh1 strain growth inhibition, active compounds read high
In short: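 Here the genetically defined yeast mutant is grown with each compound, and the extent to which its growth falls below that of vehicle-exposed cells is reported.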

[14] = NCI Yeast Anticancer Drug Screen. Data for the sgs1 strain (AID 173);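 note: 0% = growth of vehicle-only control cultures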; details: S. cerevisiae sgs1 mutant, active compounds read high
In short: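 Relative growth inhibition, referenced to vehicle, was determined in a yeast strain with a defined alteration affecting DNA damage repair or cell cycle control after compound exposure.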

[15] = NCI Yeast Anticancer Drug Screen. Data for the mlh1 rad18 strain (AID 175); details: S. cerevisiae mlh1 rad18 strain growth inhibition, active compounds read high
In short: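 In this whole-cell yeast screen, a strain with altered DNA damage repair is challenged with compound, and its growth is measured against matched vehicle-treated controls.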

[16] = NCI Yeast Anticancer Drug Screen. Data for the rad18 strain (AID 177); details: S. cerevisiae rad18 mutant growth inhibition, active compounds read high
In short: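 Screen uses a yeast strain with a defined lesion in DNA damage repair; compound effect is read as loss of growth compared to untreated vehicle cultures.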

[17] = at 5.0 µM (retest, dose inferred, filed as 0.5)
[18] = at 50.0 µM (retest, dose inferred, filed as 5.0)

Measured: growth inhibition

COc1ccc(/C=C2\SC(=S)N(/C=C/c3nc4ccccc4[nH]c3=O)C2=O)cc1OC
inactive: [1]; at 1.2 µM 7% | [1]; at 3.7 µM 10% | [1]; at 11.0 µM 26% | [1]; at 33.0 µM 61% | [2]; at 1.2 µM 3% | [2]; at 3.7 µM 5% | [2]; at 11.0 µM 10% | [2]; at 33.0 µM 40% | [3]; at 1.2 µM 1% | [3]; at 3.7 µM 3% | [3]; at 11.0 µM 21% | [3]; at 33.0 µM 50% | [3]; at 100.0 µM 63% | [4]; at 1.2 µM -1% | [4]; at 3.7 µM 3% | [4]; at 11.0 µM 30% | [5]; at 1.2 µM -2% | [5]; at 3.7 µM -5% | [5]; [17] -12% | [5]; at 11.0 µM 12% | [5]; at 33.0 µM 61% | [5]; [18] 46% | [5]; at 50.0 µM 57.2% | [6]; at 1.2 µM 3% | [6]; at 3.7 µM 5% | [6]; [17] -17% | [6]; at 11.0 µM 17% | [6]; at 33.0 µM 66% | [6]; [18] 45% | [6]; at 50.0 µM 68.1% | [7]; at 1.2 µM 3% | [7]; at 3.7 µM 4% | [7]; at 11.0 µM 26% | [7]; at 33.0 µM 64% | [8]; [17] -7% | [8]; [18] 57% | [9]; at 1.2 µM -17% | [9]; at 3.7 µM -11% | [9]; at 11.0 µM 7% | [9]; at 33.0 µM 59% | [10]; [17] -30% | [10]; [18] 26% | [10]; at 50.0 µM 32.5% | [11]; at 1.2 µM 4% | [11]; at 3.7 µM 4% | [11]; [17] -14% | [11]; at 11.0 µM 19% | [11]; at 33.0 µM 52% | [11]; [18] 4% | [12]; at 1.2 µM 1% | [12]; at 3.7 µM 3% | [12]; at 11.0 µM 28% | [13]; at 1.2 µM 1% | [13]; at 3.7 µM 5% | [13]; at 11.0 µM 28% | [14]; at 1.2 µM 5% | [14]; at 3.7 µM 14% | [14]; at 11.0 µM 43% | [15]; [17] -11% | [15]; [18] 33% | [15]; at 50.0 µM 61.6% | [16]; at 1.2 µM 10% | [16]; at 3.7 µM 20% | [16]; at 11.0 µM 39% | [16]; at 33.0 µM 67%
active: [1]; at 100.0 µM 86% | [2]; at 100.0 µM 90% | [4]; at 33.0 µM 76% | [4]; at 100.0 µM 94% | [5]; at 100.0 µM 85% | [6]; at 100.0 µM 91% | [7]; at 100.0 µM 90% | [8]; at 50.0 µM 87% | [9]; at 100.0 µM 88% | [11]; at 50.0 µM 70.3% | [11]; at 100.0 µM 85% | [12]; at 33.0 µM 80% | [12]; at 100.0 µM 94% | [13]; at 33.0 µM 76% | [13]; at 100.0 µM 91% | [14]; at 33.0 µM 85% | [14]; at 100.0 µM 94% | [16]; at 100.0 µM 85%

Cc1cc(I)ccc1N
inactive: [1]; at 1.2 µM 24% | [1]; at 3.7 µM 4% | [1]; at 11.0 µM 24% | [2]; at 1.2 µM -8% | [2]; at 3.7 µM 2% | [2]; at 11.0 µM -8% | [3]; at 1.2 µM -24% | [3]; at 3.7 µM -11% | [3]; at 11.0 µM -8% | [3]; at 33.0 µM 20% | [4]; at 1.2 µM 36% | [4]; at 3.7 µM 5% | [4]; at 11.0 µM 28% | [5]; at 1.2 µM -31% | [5]; at 3.7 µM -13% | [5]; [17] 50% | [5]; at 11.0 µM -13% | [6]; at 1.2 µM -3% | [6]; at 3.7 µM 4% | [6]; [17] 51% | [6]; at 11.0 µM -2% | [7]; at 1.2 µM 1% | [7]; at 3.7 µM -15% | [7]; at 11.0 µM -1% | [8]; [17] -1% | [9]; at 1.2 µM -10% | [9]; at 3.7 µM -15% | [9]; at 11.0 µM -3% | [10]; [17] 46% | [10]; at 50.0 µM 62.1% | [11]; at 1.2 µM 1% | [11]; at 3.7 µM -7% | [11]; [17] 27% | [11]; at 11.0 µM 11% | [12]; at 1.2 µM -28% | [12]; at 3.7 µM -10% | [12]; at 11.0 µM -13% | [13]; at 1.2 µM 25% | [13]; at 3.7 µM 13% | [13]; at 11.0 µM 10%
active: [1]; at 33.0 µM 92% | [1]; at 100.0 µM 87% | [2]; at 33.0 µM 86% | [2]; at 100.0 µM 91% | [3]; at 100.0 µM 74% | [4]; at 33.0 µM 93% | [4]; at 100.0 µM 85% | [5]; at 33.0 µM 91% | [5]; [18] 79% | [5]; at 50.0 µM 85.6% | [5]; at 100.0 µM 93% | [6]; at 33.0 µM 87% | [6]; [18] 87% | [6]; at 50.0 µM 88.2% | [6]; at 100.0 µM 92% | [7]; at 33.0 µM 93% | [7]; at 100.0 µM 92% | [8]; [18] 92% | [8]; at 50.0 µM 89.3% | [9]; at 33.0 µM 79% | [9]; at 100.0 µM 86% | [10]; [18] 93% | [11]; at 33.0 µM 90% | [11]; [18] 90% | [11]; at 50.0 µM 86.8% | [11]; at 100.0 µM 94% | [12]; at 33.0 µM 88% | [12]; at 100.0 µM 94% | [13]; at 33.0 µM 89% | [13]; at 100.0 µM 92%

CCC/C(Cl)=N\OC(=O)Nc1cccc(C(F)(F)F)c1
active: [4]; at 33.0 µM 78% | [5]; [18] 99% | [5]; at 50.0 µM 87.1%
inactive: [1]; at 1.2 µM 9% | [1]; at 3.7 µM 10% | [1]; at 11.0 µM 10% | [1]; at 33.0 µM 19% | [1]; at 100.0 µM 21% | [2]; at 1.2 µM 1% | [2]; at 3.7 µM 2% | [2]; at 11.0 µM 0% | [2]; at 33.0 µM 2% | [2]; at 100.0 µM 5% | [3]; at 1.2 µM 27% | [3]; at 3.7 µM 32% | [3]; at 11.0 µM 36% | [3]; at 33.0 µM 35% | [3]; at 100.0 µM 25% | [4]; at 1.2 µM 7% | [4]; at 3.7 µM 37% | [4]; at 11.0 µM 68% | [4]; at 100.0 µM 66% | [5]; at 1.2 µM 12% | [5]; at 3.7 µM 14% | [5]; [17] -15% | [5]; at 11.0 µM 13% | [5]; at 33.0 µM 25% | [5]; at 100.0 µM 26% | [6]; at 1.2 µM 15% | [6]; at 3.7 µM 18%
